Experimental data taken from PubChem BioAssay AID1159580 (chemical genetic matrix, 2015).
Several values for one entry are separate records, joined by “and”; a condition that tells them apart may be missing. Equal values may be shown once. In all, about 5,500 compounds went through this assay and about 2,000 (36%) were called active. Inconclusive results (about 18%) are left out. Rule as the data show it: active = normalized growth mostly below about 0.91 (no sharp cut-off); inconclusive = no clear call, values can overlap the other calls; inactive = mostly above about 0.92. This is one part of the list.

Experiment: chemical genetic growth profiling, strain panel (AID 1159580);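 also: tested at 20 µM; growth read once vehicle control cultures reached saturation at 30 °C; 1 = growth at the plate median or of vehicle wells; lower values mean less growth of the strain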
Conditions: S. cerevisiae deletion strains, growth OD

Measured: normalized growth

C=C[C@@]1(C)CC(=O)[C@@]2(O)[C@](C)(O1)[C@@H](OC(C)=O)[C@@H](O)C1C(C)(C)CC[C@H](O)[C@@]12C (stereo partly specified)
inactive: locus YAL013W, strain DEP1, stronger effect = lower value 0.984 | locus YAL021C, strain ccr4, stronger effect = lower value 0.951 | locus YAL026C, strain drs2, stronger effect = lower value 0.978 | locus YAL030W, strain snc1, stronger effect = lower value 0.973 | locus YBL061C, strain skt5, stronger effect = lower value 0.984 | locus YBR009C, strain hhf1, stronger effect = lower value 1 | locus YBR021W, strain FUR4, stronger effect = lower value 1.01 | locus YBR023C, strain chs3, stronger effect = lower value 0.978 | locus YBR171W, strain sec66, stronger effect = lower value 0.992 | locus YBR229C, strain ROT2, stronger effect = lower value 0.947 | locus YBR231C, strain swc5, stronger effect = lower value 1.01 | locus YBR279W, strain paf1, stronger effect = lower value 0.974 | locus YCL011C, strain gbp2, stronger effect = lower value 0.954 | locus YCL016C, strain dcc1, stronger effect = lower value 0.956 | locus YCL029C, strain bik1, stronger effect = lower value 0.977 | locus YCL069W, strain vba3, stronger effect = lower value 0.983 | locus YCR088W, strain abp1, stronger effect = lower value 0.996 | locus YDL005C, strain med2, stronger effect = lower value 0.983 | locus YDL035C, strain GPR1, stronger effect = lower value 0.96 | locus YDL040C, strain nat1, stronger effect = lower value 0.986 | locus YDL074C, strain BRE1, stronger effect = lower value 0.999 | locus YDL101C, strain DUN1, stronger effect = lower value 0.988 | locus YDL134C, strain PPH21, stronger effect = lower value 0.981 | locus YDL185W, strain tfp1, stronger effect = lower value 0.986 | locus YDL192W, strain arf1, stronger effect = lower value 0.976 | locus YDR001C, strain nth1, stronger effect = lower value 0.976 | locus YDR069C, strain doa4, stronger effect = lower value 0.975 | locus YDR101C, strain arx1, stronger effect = lower value 0.986 | locus YDR137W, strain rgp1, stronger effect = lower value 0.989 | locus YDR150W, strain NUM1, stronger effect = lower value 0.972 | locus YDR159W, strain sac3, stronger effect = lower value 1.02 | locus YDR162C, strain NBP2, stronger effect = lower value 0.969 | locus YDR195W, strain ref2 1.02 | locus YDR297W, strain sur2, stronger effect = lower value 0.977 | locus YDR318W, strain mcm21, stronger effect = lower value 0.986 | locus YDR334W, strain swr1, stronger effect = lower value 0.972 | locus YDR335W, strain msn5, stronger effect = lower value 0.988 | locus YDR388W, stronger effect = lower value 0.988 | locus YDR392W, strain spt3, stronger effect = lower value 0.905 | locus YDR502C, strain sam2, stronger effect = lower value 0.965 | locus YEL003W, strain gim4, stronger effect = lower value 0.994 | locus YEL037C, strain rad23, stronger effect = lower value 0.997 | locus YEL061C, strain CIN8 (second series), stronger effect = lower value 0.992 | locus YEL061C, strain CIN8, stronger effect = lower value 0.983 | locus YER015W, strain faa2, stronger effect = lower value 0.993 | locus YER016W, strain bim1, stronger effect = lower value 0.963 | locus YER110C, stronger effect = lower value 0.976 | locus YER111C, strain swi4, stronger effect = lower value 1.01 | locus YER155C, strain BEM2 (second series), stronger effect = lower value 0.999 | locus YER155C, strain BEM2, stronger effect = lower value 1.01 | locus YER167W, strain BCK2, stronger effect = lower value 0.964 | locus YFR010W, strain ubp6, stronger effect = lower value 0.998 | locus YGL078C, strain dbp3, stronger effect = lower value 0.985 | locus YGL086W, strain mad1, stronger effect = lower value 0.984 | locus YGL167C, strain pmr1, stronger effect = lower value 0.99 | locus YGL173C, strain kem1, stronger effect = lower value 0.987 | locus YGL227W, strain vid30, stronger effect = lower value 0.985 | locus YGL240W, strain doc1, stronger effect = lower value 0.98 | locus YGL248W, strain PDE1, stronger effect = lower value 0.982 | locus YGL253W, strain hxk2, stronger effect = lower value 0.948 | locus YGR078C, strain PAC10, stronger effect = lower value 1.01 | locus YGR135W, strain pre9, stronger effect = lower value 0.985 | locus YGR229C, strain SMI1, stronger effect = lower value 0.998 | locus YGR252W, strain gcn5, stronger effect = lower value 1 | locus YHR013C, strain ard1, stronger effect = lower value 0.948 | locus YHR027C, strain rpn1, stronger effect = lower value 0.982 | locus YHR030C, strain SLT2, stronger effect = lower value 0.987 and 0.975 | locus YHR079C, strain IRE1 (second series), stronger effect = lower value 0.994 | locus YHR079C, strain IRE1, stronger effect = lower value 0.978 | locus YHR094C, strain hxt1, stronger effect = lower value 0.987 | locus YHR129C, strain ARP1, stronger effect = lower value 0.996 | locus YHR142W, strain chs7, stronger effect = lower value 0.955 | locus YHR200W, strain rpn10, stronger effect = lower value 0.989 | locus YIL066C, strain RNR3, stronger effect = lower value 0.979 | locus YIL073C, strain SPO22, stronger effect = lower value 0.945 | locus YIL125W, strain kgd1, stronger effect = lower value 0.983 | locus YIR030C, strain dcg1, stronger effect = lower value 0.979 | locus YJL092W, strain hpr5, stronger effect = lower value 0.974 | locus YJL095W, strain BCK1 (second series), stronger effect = lower value 0.978 | locus YJL095W, strain BCK1, stronger effect = lower value 1 and 0.973 | locus YJL115W, strain asf1, stronger effect = lower value 0.964 | locus YJL129C, strain trk1, stronger effect = lower value 0.954 | locus YJL134W, strain LCB3, stronger effect = lower value 0.984 | locus YJL154C, strain vps35, stronger effect = lower value 0.982 | locus YJL164C, strain tpk1, stronger effect = lower value 0.995 | locus YJL166W, strain qcr8, stronger effect = lower value 0.992 | locus YJL168C, strain set2, stronger effect = lower value 0.992 | locus YJL187C, strain SWE1 (second series), stronger effect = lower value 0.991 | locus YJL187C, strain SWE1, stronger effect = lower value 0.984 | locus YJR043C, strain POL32, stronger effect = lower value 1.01 | locus YJR066W, strain TOR1, stronger effect = lower value 0.927
